Screening data from PubChem BioAssay.
Mdm2 MdmX PPI – human Mdm2/MdmX binding inhibition; SaOS-2 split-luciferase Mdm2/MdmX complementation, luminescence; inhibition, % at 8 µM; 330,000 compounds, 3% hits; AID 485346;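 active means inhibition of at least 50% at 8 µM in the primary screen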
Beta apoptosis – beta cell apoptosis inhibition; INS-1E cytokine-induced death, ATP luminescence, 48 h; percent of positive-control rescue, neutral wells zero; protection from apoptosis, % (concentration not given with the values); 300,000 compounds, 0.8% hits;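 active means Every replicate reaches about 75%, or at least half do and their mean reaches it too, limit read from the data; inconclusive means At least half of replicates reach the limit but their mean does not; inactive means Under half of replicates reach the limit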;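 further: 0% = cytokine-treated negative control wells and 100% = positive control rescue; higher means more ATP so stronger rescue from cytokine killing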
Calb FLC – affects C. albicans growth with fluconazole. C. albicans CaCi-2 (fluconazole-resistant clinical isolate) + fluconazole, Alamar Blue growth, 48 h. growth inhibition, % (concentration not given with the values). 300,000 compounds, 0.57% hits;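 active means growth inhibition above about 58% in most replicates, limit read from the data, passing the limit was not always enough; inconclusive means exactly half the replicates above a set limit; inactive means most replicates below a set limit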;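 further: all wells also contain fluconazole at 8 µg/ml as a sub-toxic cotreatment; 0% = median of DMSO wells and 100% = median of geldanamycin control wells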
CSC inhib – cancer stem cell inhibition; cancer stem cell-like cells viability, luminescence; inhibition, % at 7.5 µM; 300,000 compounds, 1.1% hits; in the data active means inhibition above about 75%; inconclusive means no clear call, values can overlap the other calls; tested in HMLE shEcad cells
MPTP block – permeability transition pore inhibition | inhibition, % at 10 µM | AID 602449 | isolated mouse mitochondria, Ca2+ swelling absorbance, 30 min | 360,000 compounds, 1.4% hits;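 active means inhibition of 50% or more, scaled per plate between neutral and stimulator controls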;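 further: 0% = DMSO wells given calcium and 100% = 1 mM EGTA wells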
Mdm2 MdmX conf – confirmation of human Mdm2/MdmX interaction inhibitors; shares compounds with Mdm2 MdmX PPI; Mdm2-MdmX binding, luminescent assay; inhibition, % at 8 µM; 10,000 compounds, 55% hits; AID 489028; in the data active means inhibition above about 40%
FLuc counter – full-length luciferase inhibition in Mdm2/MdmX counter-screen | shares compounds with Mdm2 MdmX PPI | SaOS-2 full-length luciferase counterscreen, luminescence | inhibition, % at 8 µM | 6,200 compounds, 77% hits | AID 504607;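 active means mean inhibition at 8 µM reaching about 37%, which flags the compound as non-specific, limit read from the data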;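 further: p53-null SaOS-2 cells with luciferase driven by a doxycycline-inducible promoter; compound on cells about two nights before reading with doxycycline added after day one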
* hit, by the source's call; ? = inconclusive; · = no result shown. In the library only some 4.8% were active in any assay of this set; here they are far more common.

SMILES | Mdm2 MdmX PPI | Beta apoptosis | Calb FLC | CSC inhib | MPTP block | Mdm2 MdmX conf | others
C=CCN1C(=O)N(CC=C)c2cccc3cccc1c23 | 6 | -2 | 7 | -17 | 1 | ·
O=C(C/C=N\O)Nc1ccc(Oc2ccccc2)cc1 | -1 | -6 | 2 | -4 | 0 | ·
CCc1cccc(C)c1NC(=S)NCCc1c(C)[nH]c2ccc(C)cc12 | 64* | 3 | -14 | 5 | 1 | 54* | FLuc counter=41*
Cc1ccccc1CC(=O)Nc1cccnc1 | 25 | 3 | 0 | -5 | -1 | ·
Cc1ccc(S(=O)(=O)N2CCN(C(=O)CSC3CCCC3)CC2)c(C)c1 | 55* | 0 | 5 | -5 | 1 | 12
COc1ccccc1/C=C1\SC(=S)N(CCC(=O)N2CCCCC2CCO)C1=O (stereo not drawn) | 39 | -25 | 1 | 7 | -2 | ·
COc1ccc(CN2C(=O)CCC2(C)c2nnnn2-c2ccc3c(c2)OCCO3)cc1 (stereo not drawn) | · | · | · | · | -1 | ·
O=C1C=C(N2CCOCC2)c2ccccc2C1=O | 74* | 104* | 25 | 21 | 4 | 20
CC(=C/c1ccccc1)/C=N/NC(=O)c1nnn(-c2nonc2N)c1CN1CCC(C)CC1 | -11 | 17 | 0 | -3 | 0 | ·
FC(F)(F)c1cc(C(F)(F)F)c2ccc(N3CCN(c4ncccn4)CC3)nc2n1 | 58* | 1 | 14 | 1 | -1 | -8
N#CC1=C(N)OC2=C(CCc3ccccc32)C1c1ccccc1 (stereo not drawn) | 74* | 28 | -2 | 3 | 3 | 52* | FLuc counter=143*
COc1ccccc1CCNC(=O)CSc1nc(-c2ccco2)cc(C(F)(F)F)n1 | 76* | · | 2 | 7 | 1 | 43* | FLuc counter=83*
C=CCOC(=O)Nc1nc(CCNC(=O)OCc2ccccc2)c(C(=O)O)s1 | · | · | · | · | -1 | ·
CCCCCn1c(=NC(=O)c2cccnc2)c(C#N)cc2c(=O)n3cccc(C)c3nc21 | 73* | 14 | -4 | 44 | 11 | 51* | FLuc counter=42*
ClC1=C(Cl)C(Cl)=C(Cl)C1=C/C=C/c1ccccc1 | 100* | 116* | -2 | 103* | 6 | 99* | FLuc counter=8
CCC(O)(c1ccc(OC)cc1)C(CN1CCOCC1)c1ccccc1 (stereo not drawn) | 23 | -4 | -24 | -10 | -1 | ·
COc1ccc2c(c1OC)C(=O)N1C2SC(C)(C)[C@H]1C(=O)NC(C)C (stereo partly drawn) | -29 | -7 | -1 | -2 | -1 | ·
COc1ccc2c(c1)C1C=CCC1C(c1cc3c(cc1Br)OCO3)N2 (stereo not drawn) | 47 | -5 | ? | 60 | 1 | ·
Cc1ccc(C[n+]2cc(-c3ccc(Cl)cc3)n3c2CCC3)cc1 | 37 | 35 | -28 | 19 | 5 | ·
COc1ccc(S(=O)(=O)N2CCOCC2)cc1NC(=O)COC(=O)CC1CC2CCC1C2 (stereo not drawn) | 3 | -5 | · | 12 | 1 | ·
Cc1ccc(C(O)c2ncc(-c3ccc(F)cc3)[nH]2)cc1F (stereo not drawn) | · | · | · | · | 1 | ·
CC(C)(C)S(=O)N1Cc2cn(Cc3ccccc3)c(=O)cc2[C@@H]1CCO (stereo partly drawn) | · | · | · | · | 0 | ·
COc1ccccc1[C@@]1(C)ON(c2ccccc2C(F)(F)F)C1=O | 89* | -9 | · | 58 | 1 | 80* | FLuc counter=32
Cc1cccnc1NC(=O)c1ccc(COc2ccccc2)o1 | -10 | -3 | -6 | -12 | -4 | ·
O=C(NC(Nc1cc(C(F)(F)F)ccc1Cl)C(=O)c1ccccc1)c1ccccc1 (stereo not drawn) | 52* | 13 | -7 | 13 | 9 | 8
O=[N+]([O-])c1ccc(/C=N/Nc2ncccc2[N+](=O)[O-])s1 | 5 | -38 | 1 | 10 | 2 | ·
Cc1cccc(/C=C/C(=O)c2ccc(NC3=NCCCS3)cc2)c1 | 86* | 9 | · | 43 | 16 | 58* | FLuc counter=57*
C[C@@H]1CN([C@H](C)CO)C(=O)c2cc(NC(=O)Cc3ccccc3)ccc2O[C@H]1CN(C)Cc1ccc(Oc2ccccc2)cc1 | 73* | 16 | · | 66 | 0 | 26
